Assay [1] deals with Ribosomal protein S6 kinase alpha-6 (Homo sapiens) (UniProt Q9UK32). The settings on record: at 1 µM.
Assay [2] deals with T1, Serine/threonine-protein kinase Sgk1 (Homo sapiens) (UniProt O00141).
T1 sequence (whole entry): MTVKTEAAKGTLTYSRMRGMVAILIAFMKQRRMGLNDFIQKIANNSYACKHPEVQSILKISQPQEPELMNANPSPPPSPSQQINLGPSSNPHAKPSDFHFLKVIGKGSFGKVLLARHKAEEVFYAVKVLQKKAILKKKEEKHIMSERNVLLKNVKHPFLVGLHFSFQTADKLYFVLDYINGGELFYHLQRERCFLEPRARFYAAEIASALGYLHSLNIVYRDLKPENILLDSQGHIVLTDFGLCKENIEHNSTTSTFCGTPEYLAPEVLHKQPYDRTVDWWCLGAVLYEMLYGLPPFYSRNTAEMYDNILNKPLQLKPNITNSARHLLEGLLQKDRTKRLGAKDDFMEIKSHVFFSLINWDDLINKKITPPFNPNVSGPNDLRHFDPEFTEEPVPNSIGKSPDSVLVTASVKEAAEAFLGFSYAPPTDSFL
The settings on record: at 0.1 µM.

The target in assay [3] is T1, Serine/threonine-protein kinase Sgk1 (Homo sapiens). The settings on record: at 1 µM.
In assay [4] the target is T2, Serine/threonine-protein kinase Sgk2 (Homo sapiens) (UniProt Q9HBY8).
T2 sequence (whole entry): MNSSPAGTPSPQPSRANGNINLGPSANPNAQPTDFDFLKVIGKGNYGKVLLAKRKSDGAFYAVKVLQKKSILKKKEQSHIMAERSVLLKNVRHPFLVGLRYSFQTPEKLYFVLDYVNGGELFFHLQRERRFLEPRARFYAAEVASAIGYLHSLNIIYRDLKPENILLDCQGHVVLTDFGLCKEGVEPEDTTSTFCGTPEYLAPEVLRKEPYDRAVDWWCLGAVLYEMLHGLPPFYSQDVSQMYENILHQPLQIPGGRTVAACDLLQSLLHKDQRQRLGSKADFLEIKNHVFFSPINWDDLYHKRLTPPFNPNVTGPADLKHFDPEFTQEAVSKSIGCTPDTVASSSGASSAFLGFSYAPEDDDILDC
The settings on record: at 0.1 µM.

Assay [5] addresses T2, Serine/threonine-protein kinase Sgk2 (Homo sapiens). The following applies: at 1 µM.
Assay [6] deals with T3, Serine/threonine-protein kinase Sgk3 (Homo sapiens) (UniProt Q96BR1).
T3 sequence (whole entry): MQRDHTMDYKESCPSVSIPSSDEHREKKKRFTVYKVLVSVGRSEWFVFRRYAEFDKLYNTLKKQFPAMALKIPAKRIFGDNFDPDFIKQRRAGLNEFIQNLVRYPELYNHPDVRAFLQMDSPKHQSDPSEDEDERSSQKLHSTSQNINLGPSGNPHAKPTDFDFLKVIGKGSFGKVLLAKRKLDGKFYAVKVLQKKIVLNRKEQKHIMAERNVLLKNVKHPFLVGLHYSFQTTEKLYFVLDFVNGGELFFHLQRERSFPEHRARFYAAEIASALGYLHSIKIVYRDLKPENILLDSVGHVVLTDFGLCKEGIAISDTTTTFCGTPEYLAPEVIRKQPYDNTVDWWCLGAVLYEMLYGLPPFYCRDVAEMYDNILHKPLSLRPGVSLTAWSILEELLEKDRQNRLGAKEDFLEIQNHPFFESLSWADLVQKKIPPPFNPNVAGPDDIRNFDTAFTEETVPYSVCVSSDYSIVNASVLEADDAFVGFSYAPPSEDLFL
The following applies: at 0.1 µM.

Assay [7] deals with T3, Serine/threonine-protein kinase Sgk3 (Homo sapiens). The following applies: at 1 µM.
Assay [8] concerns the target 5'-AMP-activated protein kinase catalytic subunit alpha-1 (Homo sapiens) (UniProt Q13131). The settings on record: at 0.1 µM.
Assay [9] has the same target. The settings on record: at 1 µM.
Assay [10] has as its target 5'-AMP-activated protein kinase catalytic subunit alpha-2 (Homo sapiens) (UniProt P54646). The settings on record: at 0.1 µM.
The target is the same in assay [11]. The following applies: at 1 µM.
Assay [12] addresses T4, NUAK family SNF1-like kinase 1 (Homo sapiens) (UniProt O60285).
T4 sequence (whole entry): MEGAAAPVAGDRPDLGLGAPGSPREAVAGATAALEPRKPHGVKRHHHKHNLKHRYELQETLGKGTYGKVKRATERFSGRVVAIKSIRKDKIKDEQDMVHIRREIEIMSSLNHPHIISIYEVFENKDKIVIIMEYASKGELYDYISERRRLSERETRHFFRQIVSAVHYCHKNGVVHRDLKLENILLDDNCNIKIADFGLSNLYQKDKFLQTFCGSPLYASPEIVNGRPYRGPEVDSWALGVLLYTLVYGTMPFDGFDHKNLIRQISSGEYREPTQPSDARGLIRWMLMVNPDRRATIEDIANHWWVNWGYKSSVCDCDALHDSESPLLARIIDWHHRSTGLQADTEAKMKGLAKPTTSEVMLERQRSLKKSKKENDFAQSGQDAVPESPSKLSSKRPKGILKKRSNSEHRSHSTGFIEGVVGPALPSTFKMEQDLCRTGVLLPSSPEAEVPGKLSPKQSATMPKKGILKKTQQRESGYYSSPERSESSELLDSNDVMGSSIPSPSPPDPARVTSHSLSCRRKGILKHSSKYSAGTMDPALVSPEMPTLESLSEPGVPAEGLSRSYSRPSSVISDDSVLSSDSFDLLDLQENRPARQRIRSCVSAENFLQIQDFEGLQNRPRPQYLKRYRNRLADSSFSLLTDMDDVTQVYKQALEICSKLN
The following applies: at 0.1 µM.

The target in assay [13] is T4, NUAK family SNF1-like kinase 1 (Homo sapiens). The settings on record: at 1 µM.
Assay [14] concerns the target T5, Serine/threonine-protein kinase BRSK1 (Homo sapiens) (UniProt Q8TDC3).
T5 sequence (whole entry): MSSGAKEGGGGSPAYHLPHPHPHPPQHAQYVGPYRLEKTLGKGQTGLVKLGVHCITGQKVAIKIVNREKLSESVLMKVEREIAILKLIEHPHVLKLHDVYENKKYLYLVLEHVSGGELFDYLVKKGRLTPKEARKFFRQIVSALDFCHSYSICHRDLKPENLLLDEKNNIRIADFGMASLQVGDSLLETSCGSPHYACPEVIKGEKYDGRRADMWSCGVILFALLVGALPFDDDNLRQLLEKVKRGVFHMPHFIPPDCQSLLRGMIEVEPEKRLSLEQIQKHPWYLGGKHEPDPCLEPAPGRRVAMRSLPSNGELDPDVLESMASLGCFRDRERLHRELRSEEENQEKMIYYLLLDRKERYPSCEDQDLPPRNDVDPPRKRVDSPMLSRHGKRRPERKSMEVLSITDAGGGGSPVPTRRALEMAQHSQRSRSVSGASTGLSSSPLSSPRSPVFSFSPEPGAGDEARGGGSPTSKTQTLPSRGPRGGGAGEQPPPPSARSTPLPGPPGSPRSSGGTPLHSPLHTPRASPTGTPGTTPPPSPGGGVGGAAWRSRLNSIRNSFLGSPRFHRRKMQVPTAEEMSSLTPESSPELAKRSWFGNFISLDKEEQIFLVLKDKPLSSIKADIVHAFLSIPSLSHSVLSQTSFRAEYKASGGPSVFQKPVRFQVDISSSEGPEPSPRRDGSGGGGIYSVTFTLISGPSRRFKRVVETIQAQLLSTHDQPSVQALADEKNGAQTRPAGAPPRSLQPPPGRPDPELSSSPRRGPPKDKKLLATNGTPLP
The following applies: at 0.1 µM.

Assay [15] concerns the target T5, Serine/threonine-protein kinase BRSK1 (Homo sapiens). The following applies: at 1 µM.
Assay [16] has as its target T6, Serine/threonine-protein kinase BRSK2 (Homo sapiens) (UniProt Q8IWQ3).
T6 sequence (whole entry): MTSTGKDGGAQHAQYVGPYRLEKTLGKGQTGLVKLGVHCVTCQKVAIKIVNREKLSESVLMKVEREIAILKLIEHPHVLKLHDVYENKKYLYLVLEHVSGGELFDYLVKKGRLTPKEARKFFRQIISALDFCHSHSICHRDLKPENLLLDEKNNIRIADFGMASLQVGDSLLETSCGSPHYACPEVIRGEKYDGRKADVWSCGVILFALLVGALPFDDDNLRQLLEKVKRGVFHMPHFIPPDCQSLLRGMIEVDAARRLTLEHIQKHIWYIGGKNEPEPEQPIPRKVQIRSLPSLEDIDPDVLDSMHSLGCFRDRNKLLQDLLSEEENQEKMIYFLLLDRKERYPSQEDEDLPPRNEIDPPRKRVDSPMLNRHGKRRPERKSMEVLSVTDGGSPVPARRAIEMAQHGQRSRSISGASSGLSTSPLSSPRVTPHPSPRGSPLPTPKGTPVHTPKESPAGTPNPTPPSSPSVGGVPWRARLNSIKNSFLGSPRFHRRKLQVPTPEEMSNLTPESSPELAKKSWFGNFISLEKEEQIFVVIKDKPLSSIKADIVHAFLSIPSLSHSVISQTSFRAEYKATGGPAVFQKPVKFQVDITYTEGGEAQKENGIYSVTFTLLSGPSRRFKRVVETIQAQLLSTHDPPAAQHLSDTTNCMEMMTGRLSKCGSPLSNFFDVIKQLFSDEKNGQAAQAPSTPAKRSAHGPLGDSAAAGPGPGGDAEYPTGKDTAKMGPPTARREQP
The settings on record: at 0.1 µM.

For assay [17], the target named is T6, Serine/threonine-protein kinase BRSK2 (Homo sapiens). The following applies: at 1 µM.
Assay [18] has as its target Calcium/calmodulin-dependent protein kinase type 1D (Homo sapiens) (UniProt Q8IU85). The settings on record: at 0.1 µM.
For assay [19] the target is unchanged. The settings on record: at 1 µM.
The target of assay [20] is Calcium/calmodulin-dependent protein kinase type II subunit alpha (Homo sapiens) (UniProt Q9UQM7). The following applies: at 0.1 µM.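 Further: reported values are averages (mean inhibition of CAMK2A).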
Chain of Calcium/calmodulin-dependent protein kinase type II subunit alpha (Homo sapiens) (Q9UQM7 whole entry): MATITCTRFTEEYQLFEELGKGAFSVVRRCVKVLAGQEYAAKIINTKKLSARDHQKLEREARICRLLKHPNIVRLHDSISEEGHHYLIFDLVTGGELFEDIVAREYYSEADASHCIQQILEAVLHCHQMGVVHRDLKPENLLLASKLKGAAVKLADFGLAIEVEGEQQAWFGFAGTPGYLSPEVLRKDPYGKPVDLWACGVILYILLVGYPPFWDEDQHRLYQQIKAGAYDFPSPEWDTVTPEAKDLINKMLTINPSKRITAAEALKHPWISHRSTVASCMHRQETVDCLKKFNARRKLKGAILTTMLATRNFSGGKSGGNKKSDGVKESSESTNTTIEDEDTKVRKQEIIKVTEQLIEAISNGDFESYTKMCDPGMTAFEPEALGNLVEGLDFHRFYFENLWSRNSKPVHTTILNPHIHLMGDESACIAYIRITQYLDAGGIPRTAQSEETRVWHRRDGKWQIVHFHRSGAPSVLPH

This is an account of results in ChEMBL document CHEMBL1961873, “Compounds: GSK PKIS; Assays: Nanosyn kinase panel” (2012).

Chain of 5'-AMP-activated protein kinase catalytic subunit alpha-1 (Homo sapiens) (Q13131 whole entry, looked up): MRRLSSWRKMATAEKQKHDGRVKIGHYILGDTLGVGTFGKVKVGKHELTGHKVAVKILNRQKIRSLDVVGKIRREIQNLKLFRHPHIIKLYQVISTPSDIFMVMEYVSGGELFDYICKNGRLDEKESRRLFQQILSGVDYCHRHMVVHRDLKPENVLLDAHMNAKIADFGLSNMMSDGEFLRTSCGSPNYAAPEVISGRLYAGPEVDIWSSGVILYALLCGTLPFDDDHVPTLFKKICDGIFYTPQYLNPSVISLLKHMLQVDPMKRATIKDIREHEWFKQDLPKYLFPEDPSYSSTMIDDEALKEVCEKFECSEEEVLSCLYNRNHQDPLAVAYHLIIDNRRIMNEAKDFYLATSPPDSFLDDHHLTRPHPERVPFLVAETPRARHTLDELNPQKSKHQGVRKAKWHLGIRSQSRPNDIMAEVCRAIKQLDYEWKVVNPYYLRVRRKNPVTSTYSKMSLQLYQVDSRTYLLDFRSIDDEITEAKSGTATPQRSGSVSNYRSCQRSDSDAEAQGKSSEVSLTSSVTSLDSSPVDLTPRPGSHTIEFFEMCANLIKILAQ
Chain of 5'-AMP-activated protein kinase catalytic subunit alpha-2 (Homo sapiens) (P54646 whole entry, looked up): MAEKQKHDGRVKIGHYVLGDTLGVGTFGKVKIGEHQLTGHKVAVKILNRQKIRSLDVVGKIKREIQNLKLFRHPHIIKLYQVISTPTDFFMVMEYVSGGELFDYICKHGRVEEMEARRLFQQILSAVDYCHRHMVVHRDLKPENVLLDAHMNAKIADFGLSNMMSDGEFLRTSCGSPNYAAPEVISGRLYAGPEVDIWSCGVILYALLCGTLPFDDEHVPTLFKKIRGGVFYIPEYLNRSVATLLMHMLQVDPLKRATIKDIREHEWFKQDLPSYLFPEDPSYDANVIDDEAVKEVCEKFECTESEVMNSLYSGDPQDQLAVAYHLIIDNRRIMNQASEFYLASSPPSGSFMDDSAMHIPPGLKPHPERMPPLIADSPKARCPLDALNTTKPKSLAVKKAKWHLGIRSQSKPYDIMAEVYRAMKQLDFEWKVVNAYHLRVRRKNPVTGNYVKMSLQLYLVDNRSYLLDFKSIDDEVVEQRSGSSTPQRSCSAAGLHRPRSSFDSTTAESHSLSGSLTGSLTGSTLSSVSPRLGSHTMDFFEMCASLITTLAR
Chain of Calcium/calmodulin-dependent protein kinase type 1D (Homo sapiens) (Q8IU85 whole entry, looked up): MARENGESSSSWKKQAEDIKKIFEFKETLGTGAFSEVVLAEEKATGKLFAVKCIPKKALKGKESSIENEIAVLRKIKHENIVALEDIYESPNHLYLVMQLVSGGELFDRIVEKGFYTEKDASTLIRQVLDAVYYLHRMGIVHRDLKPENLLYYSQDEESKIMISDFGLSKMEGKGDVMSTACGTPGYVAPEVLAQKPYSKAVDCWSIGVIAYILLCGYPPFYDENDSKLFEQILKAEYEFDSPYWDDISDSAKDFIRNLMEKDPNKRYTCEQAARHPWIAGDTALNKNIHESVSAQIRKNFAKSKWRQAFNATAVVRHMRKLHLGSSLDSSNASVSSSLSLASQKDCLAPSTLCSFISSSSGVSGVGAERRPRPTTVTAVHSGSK
Chain of Ribosomal protein S6 kinase alpha-6 (Homo sapiens) (Q9UK32 whole entry): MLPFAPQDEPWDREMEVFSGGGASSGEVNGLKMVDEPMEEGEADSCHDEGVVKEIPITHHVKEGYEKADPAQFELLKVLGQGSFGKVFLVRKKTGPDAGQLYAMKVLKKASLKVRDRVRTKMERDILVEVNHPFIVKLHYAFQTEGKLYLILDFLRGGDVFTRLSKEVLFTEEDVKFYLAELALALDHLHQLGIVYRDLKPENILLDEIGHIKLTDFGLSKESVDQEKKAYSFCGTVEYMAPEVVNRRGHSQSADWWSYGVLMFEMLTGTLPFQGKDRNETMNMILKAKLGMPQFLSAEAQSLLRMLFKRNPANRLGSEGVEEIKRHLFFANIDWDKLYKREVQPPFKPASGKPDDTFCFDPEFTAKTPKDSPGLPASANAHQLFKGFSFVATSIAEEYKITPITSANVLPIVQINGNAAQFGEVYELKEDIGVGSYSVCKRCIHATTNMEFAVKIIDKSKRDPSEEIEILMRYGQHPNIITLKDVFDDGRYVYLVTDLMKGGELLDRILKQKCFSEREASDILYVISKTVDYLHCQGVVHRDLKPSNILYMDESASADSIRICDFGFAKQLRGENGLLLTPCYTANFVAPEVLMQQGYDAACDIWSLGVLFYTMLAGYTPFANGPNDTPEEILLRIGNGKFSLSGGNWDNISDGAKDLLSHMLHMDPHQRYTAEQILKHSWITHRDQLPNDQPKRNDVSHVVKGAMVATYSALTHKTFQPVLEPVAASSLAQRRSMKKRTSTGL

As usually defined, the inhibition is the relative decrease from the control value, in per cent. `N#Cc1cccc(Nc2nccc(-c3cnn4ncccc34)n2)c1`: the inhibition came to 8.8% in assay [1]; 2.22% in [2]; 10.4% in [3]; 4.89% in assay [4]; 5.14% in [5]; 5.14% in assay [6]. The inhibition in [7] was found to be 7.33%; in assay [8], 2.67%; in [9], 10.4%; in assay [10], 2.03%; in assay [11], 12.5%; in assay [12], 38.5%. In addition, the inhibition in assay [13] is 73.4%; in assay [14] it was 0.94%; in [15] it was 7.19%; in [16], 2.94%; in assay [17], 12.1%; in assay [18], -0.83%. Further, the inhibition in [19] was 3.54%; in assay [20] it was 7.55%.
Turning to `CCOc1nccc2c1nc(-c1nonc1N)n2CC`, the inhibition in assay [1] is 4.02%; in assay [2], 4.63%; in [3], 8.95%; in assay [4] it was 4.13%; in [5], 12.7%; in assay [6], 6.9%. Besides, the inhibition in assay [7] was 15.9%; in assay [8], 3.1%; in [9] it was 7.14%; in assay [10], 2.19%; in assay [11] it was 4.98%; in assay [12], 7.99%. The inhibition in assay [13] amounted to 12.8%; in [14] it was 4.56%; in assay [15] it was 14.7%; in assay [16] it was 7.65%; in [17], 18.3%; in assay [18], 0.39%. Besides, the inhibition in assay [19] is -0.46%; in [20], 3.45%.
Take `COc1cccc(-n2nc(C)c3c(N/N=C(\C)c4ccncc4)ncnc32)c1`: the inhibition in assay [1] is 0.03%; in assay [2], -0.15%; in [3] it was 0.8%; in assay [4], 1.28%; in assay [5] it was 5.85%; in [6] it was 0.38%. Besides, the inhibition in assay [7] is 0.52%; in assay [8], -0.66%; in assay [9], 0.55%; in assay [10] it was 2.15%; in assay [11] it was 1.4%; in assay [12], 3.11%. The inhibition was 2.97% in [13]; 0.77% in [14]; -2.02% in [15]; -0.07% in assay [16]; 0.93% in [17]; -0.6% in assay [18]. In addition, the inhibition in assay [19] is 2.19%; in assay [20], -1.72%.
With `NS(=O)(=O)c1ccc(NC=C2C(=O)Nc3ccc4ncsc4c32)cc1`, the inhibition in assay [1] worked out at 77.4%; in assay [2], 19.7%; in assay [3], 64%; in [4] it was 8.38%; in assay [5] it was 36.4%; in assay [6], 5.73%. The inhibition in assay [7] was 19.1%; in [8] it was 38.4%; in assay [9], 68.2%; in assay [10], 24%; in [11], 53.4%; in [12], 69.9%. Moreover, the inhibition in assay [13] came to 69.8%; in assay [14] it was 34.1%; in assay [15], 60.3%; in assay [16] it was 45.2%; in assay [17] it was 63.6%; in [18] it was 2.99%. In addition, the inhibition in [19] was found to be 8.72%; in assay [20], 4.91%.
